# Assays:
# Test in all cases: DAPPL (digital affinity profiling via proximity ligation, sequencing); 10 mM Tris-HCl pH 7.5, 50 mM NaCl, 1 mM DTT, 4% glycerol, room temperature, 30 min; GST-TFs on glutathione beads, 16-mer random dsDNA library, 0.1% formaldehyde crosslink after washing; high values mean tight binding
# Conditions in all cases: protein: recombinant; tags: N-terminal GST; dsDNA, one strand shown
# FLI1 = biological target: T1, FLI1 (Homo sapiens, UniProt Q01543 1-452)
# T1 sequence: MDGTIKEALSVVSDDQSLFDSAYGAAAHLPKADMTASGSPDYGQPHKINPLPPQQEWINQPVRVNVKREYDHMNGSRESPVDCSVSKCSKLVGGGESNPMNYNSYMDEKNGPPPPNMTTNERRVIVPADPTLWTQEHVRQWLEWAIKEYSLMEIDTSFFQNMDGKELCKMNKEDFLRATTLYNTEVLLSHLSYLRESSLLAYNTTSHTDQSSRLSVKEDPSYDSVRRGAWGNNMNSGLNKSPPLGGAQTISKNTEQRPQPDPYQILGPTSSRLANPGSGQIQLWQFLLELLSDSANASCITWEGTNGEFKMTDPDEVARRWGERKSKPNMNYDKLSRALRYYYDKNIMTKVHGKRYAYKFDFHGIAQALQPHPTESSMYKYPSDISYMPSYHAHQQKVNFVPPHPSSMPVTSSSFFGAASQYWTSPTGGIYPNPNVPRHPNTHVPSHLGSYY
# Method in brief: (§1)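 Sequencing on an Illumina NextSeq500 followed washing, crosslinking with 0.1% formaldehyde, proximity ligation (BsaI/T4 ligase, 1 h, 37 °C) and PCR amplification of pools that had been incubated for 30 min at room temperature with 200 nmole of a random double-stranded 16-mer DNA library in Tris/NaCl/DTT/glycerol buffer. Each pool held DNA-barcoded human transcription factors, expressed in yeast as GST fusions and captured on glutathione beads, plus a tag-only sample. Binding signal is a hexamer's read frequency for a factor divided by its frequency in the tag-only sample.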
# ELK1 = biological target: T2, ELK1 (Homo sapiens, UniProt P19419 1-428)
# T2 sequence: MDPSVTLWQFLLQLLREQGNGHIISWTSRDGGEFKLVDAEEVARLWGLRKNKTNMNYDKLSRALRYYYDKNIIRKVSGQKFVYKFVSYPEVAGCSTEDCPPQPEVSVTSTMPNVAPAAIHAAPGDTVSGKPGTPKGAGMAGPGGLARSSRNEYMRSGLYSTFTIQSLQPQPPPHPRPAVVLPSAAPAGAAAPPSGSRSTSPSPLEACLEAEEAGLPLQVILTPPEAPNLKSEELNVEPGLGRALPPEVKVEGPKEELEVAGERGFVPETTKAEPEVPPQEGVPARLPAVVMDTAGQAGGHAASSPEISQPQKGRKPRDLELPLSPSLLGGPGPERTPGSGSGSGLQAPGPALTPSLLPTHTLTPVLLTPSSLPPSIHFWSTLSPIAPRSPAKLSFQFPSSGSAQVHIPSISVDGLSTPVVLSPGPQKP
# Method in brief: as §1
# GABPA = biological target: T3, GABPA (Homo sapiens, UniProt Q06546 1-454)
# T3 sequence: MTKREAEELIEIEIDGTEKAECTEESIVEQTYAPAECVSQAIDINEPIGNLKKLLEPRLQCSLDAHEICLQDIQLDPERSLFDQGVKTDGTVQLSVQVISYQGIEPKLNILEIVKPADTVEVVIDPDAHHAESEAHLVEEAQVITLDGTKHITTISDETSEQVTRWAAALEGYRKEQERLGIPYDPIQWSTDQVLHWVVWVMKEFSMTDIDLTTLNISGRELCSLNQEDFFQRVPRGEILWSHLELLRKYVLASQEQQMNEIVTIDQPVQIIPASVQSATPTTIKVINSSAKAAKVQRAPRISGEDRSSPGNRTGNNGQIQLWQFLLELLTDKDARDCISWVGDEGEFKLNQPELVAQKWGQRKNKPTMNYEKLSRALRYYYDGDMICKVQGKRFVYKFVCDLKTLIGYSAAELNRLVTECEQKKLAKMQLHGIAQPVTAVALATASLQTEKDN
# Method in brief: as §1
# ERG = biological target: T4, ERG (Homo sapiens, UniProt P11308 1-479)
# T4 sequence: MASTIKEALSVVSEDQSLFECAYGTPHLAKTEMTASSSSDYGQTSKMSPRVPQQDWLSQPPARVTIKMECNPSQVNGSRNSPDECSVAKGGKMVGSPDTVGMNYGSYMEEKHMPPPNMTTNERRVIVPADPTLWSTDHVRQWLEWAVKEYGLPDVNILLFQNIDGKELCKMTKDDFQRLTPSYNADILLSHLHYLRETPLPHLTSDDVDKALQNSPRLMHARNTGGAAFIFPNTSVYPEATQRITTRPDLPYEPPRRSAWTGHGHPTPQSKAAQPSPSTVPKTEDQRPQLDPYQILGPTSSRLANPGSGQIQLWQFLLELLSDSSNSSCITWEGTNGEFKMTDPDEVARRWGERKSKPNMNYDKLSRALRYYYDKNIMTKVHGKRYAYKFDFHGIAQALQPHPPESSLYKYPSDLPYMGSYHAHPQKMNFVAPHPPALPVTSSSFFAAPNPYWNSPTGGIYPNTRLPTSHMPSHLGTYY
# Method in brief: as §1
# ELF1 = ELF1 (Homo sapiens, UniProt P32519 1-619)
# Chain of ELF1 (P32519 whole entry): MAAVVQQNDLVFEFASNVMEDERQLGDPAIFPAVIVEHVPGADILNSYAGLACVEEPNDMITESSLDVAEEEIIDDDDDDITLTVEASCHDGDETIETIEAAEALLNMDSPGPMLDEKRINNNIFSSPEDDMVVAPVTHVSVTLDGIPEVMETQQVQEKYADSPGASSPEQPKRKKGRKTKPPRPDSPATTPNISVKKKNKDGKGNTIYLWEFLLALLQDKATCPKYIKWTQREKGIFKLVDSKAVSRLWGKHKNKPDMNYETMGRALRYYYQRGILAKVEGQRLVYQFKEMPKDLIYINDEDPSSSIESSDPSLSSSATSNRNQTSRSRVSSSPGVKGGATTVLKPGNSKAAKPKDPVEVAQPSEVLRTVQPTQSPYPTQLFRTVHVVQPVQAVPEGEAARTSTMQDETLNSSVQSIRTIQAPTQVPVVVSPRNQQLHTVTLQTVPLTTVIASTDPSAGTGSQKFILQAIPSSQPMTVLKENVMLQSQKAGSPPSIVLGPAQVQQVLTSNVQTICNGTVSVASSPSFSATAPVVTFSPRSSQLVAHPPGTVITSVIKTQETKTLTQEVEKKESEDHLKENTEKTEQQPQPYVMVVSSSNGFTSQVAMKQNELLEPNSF
# Method in brief: as §1
# EHF = biological target: T5, EHF (Homo sapiens, UniProt Q9NZC4 1-300)
# T5 sequence: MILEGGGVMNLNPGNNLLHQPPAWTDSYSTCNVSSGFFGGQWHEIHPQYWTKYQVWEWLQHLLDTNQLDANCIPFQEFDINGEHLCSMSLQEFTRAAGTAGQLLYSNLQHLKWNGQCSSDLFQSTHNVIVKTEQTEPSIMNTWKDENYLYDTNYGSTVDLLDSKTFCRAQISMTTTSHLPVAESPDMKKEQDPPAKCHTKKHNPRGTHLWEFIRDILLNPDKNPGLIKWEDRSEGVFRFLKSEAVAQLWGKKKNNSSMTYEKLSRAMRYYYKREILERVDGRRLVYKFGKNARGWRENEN
# Method in brief: as §1
# SPI1 = SPI1 (Homo sapiens, UniProt P17947 1-270)
# Method in brief: as §1
# SPIB = SPIB (Homo sapiens, UniProt Q01892 1-262)
# Chain of SPIB (Q01892 whole entry): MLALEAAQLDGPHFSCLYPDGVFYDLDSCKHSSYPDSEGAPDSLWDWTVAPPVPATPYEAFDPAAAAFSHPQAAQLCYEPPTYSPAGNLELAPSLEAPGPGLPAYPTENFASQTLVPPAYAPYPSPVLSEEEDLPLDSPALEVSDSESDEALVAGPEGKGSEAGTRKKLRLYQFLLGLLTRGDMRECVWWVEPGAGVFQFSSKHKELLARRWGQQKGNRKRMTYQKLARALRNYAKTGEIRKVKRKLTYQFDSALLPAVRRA
# Method in brief: as §1
# ELK3 = biological target: T6, ELK3 (Homo sapiens, UniProt P41970 1-407)
# T6 sequence: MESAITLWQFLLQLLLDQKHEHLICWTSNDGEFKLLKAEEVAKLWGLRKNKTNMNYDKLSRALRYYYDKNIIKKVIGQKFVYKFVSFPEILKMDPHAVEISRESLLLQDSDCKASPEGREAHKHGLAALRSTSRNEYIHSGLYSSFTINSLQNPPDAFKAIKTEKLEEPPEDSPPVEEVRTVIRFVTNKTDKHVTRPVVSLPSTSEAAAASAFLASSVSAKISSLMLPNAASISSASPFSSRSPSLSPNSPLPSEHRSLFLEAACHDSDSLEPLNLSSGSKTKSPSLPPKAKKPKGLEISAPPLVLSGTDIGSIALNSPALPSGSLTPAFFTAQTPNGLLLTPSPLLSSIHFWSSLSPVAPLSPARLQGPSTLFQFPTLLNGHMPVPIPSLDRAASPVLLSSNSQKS
# Method in brief: as §1
sequence,measurement,setting,value
TAGCTT,binding signal,FLI1,"1.18 fold enrichment (6-mer frequency, TF over GST control)"
same,binding signal,ELK1,"1.26 fold enrichment (6-mer frequency, TF over GST control)"
same,binding signal,GABPA,"1.31 fold enrichment (6-mer frequency, TF over GST control)"
same,binding signal,ERG,"1.17 fold enrichment (6-mer frequency, TF over GST control)"
same,binding signal,ELF1,"1.21 fold enrichment (6-mer frequency, TF over GST control)"
same,binding signal,EHF,"1.21 fold enrichment (6-mer frequency, TF over GST control)"
same,binding signal,SPI1,"1.25 fold enrichment (6-mer frequency, TF over GST control)"
same,binding signal,SPIB,"1.29 fold enrichment (6-mer frequency, TF over GST control)"
same,binding signal,ELK3,"1.31 fold enrichment (6-mer frequency, TF over GST control)"

# Source: article PMC7862700, “An all-to-all approach to the identification of sequence-specific readers for epigenetic DNA modifications on cytosine”
